The list is not random: actives were taken first. Their share in the collection is about 1.2%.
RXFP1 antagonist: antagonists of human relaxin receptor RXFP1; Q9HBX9; HEK293-RXFP1, relaxin-stimulated cAMP HTRF, 30 min; stronger effect = lower value; activity change, negative = inhibition, % at 57.5 µM; hit rate 0.59% among 350,000;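 active = activity change of -60% or lower, but not beyond a set lower limit; inconclusive = change between -60% and -40%, or beyond the set limit; inactive = change above -40%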; also: % is scaled to controls: 0 for no effect and ±100 for the full control effect
Target sequence (Q9HBX9 whole entry, looked up): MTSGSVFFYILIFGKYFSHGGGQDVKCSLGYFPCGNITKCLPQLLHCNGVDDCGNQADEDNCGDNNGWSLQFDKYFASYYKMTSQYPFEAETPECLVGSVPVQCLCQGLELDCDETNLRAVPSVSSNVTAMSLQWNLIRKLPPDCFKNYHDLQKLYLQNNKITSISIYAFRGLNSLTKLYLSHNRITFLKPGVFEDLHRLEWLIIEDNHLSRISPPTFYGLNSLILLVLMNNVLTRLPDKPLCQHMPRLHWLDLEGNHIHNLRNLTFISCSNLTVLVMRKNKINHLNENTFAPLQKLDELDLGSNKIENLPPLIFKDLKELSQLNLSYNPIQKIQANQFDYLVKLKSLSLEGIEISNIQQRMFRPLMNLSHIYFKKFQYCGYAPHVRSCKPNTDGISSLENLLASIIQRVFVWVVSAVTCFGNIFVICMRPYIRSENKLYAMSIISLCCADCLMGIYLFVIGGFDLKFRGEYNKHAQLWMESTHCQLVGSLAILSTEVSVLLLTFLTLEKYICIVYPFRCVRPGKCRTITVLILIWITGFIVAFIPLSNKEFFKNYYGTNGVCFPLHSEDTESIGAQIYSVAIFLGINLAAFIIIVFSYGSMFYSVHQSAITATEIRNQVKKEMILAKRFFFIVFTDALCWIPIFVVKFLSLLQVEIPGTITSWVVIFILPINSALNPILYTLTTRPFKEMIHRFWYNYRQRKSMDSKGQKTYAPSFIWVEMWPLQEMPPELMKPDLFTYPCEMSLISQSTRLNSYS
gsp ag: activates gsp, the McCune-Albright syndrome mutation. gsp mutant cells, cAMP HTRF, 30 min. Potency, µM (top dose mostly 76.9 µM), inactives show at the highest dose activation (cAMP increase), actives largely listed as activators. hit rate 0.13% among 340,000; active = well fitted activation curve with a large enough effect; inconclusive = small, poorly fitted or top-dose-only effect, or another doubt; inactive = no such curve, though single readings can be large or run the other way; cell line not stated here;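 also: phosphodiesterase inhibitor Ro 20-1724 added with compounds to block cAMP breakdown; potency is read from the fitted curve at half-maximal effect; nearly all actives have a fitted effect of over 60% in size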
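Cells in DMEM/10% FBS with G418 were pretreated with compounds in DMSO plus […] (300 uM stock) for 30 min at 37C. cAMP was measured by HTRF (cAMP-d2 plus anti-cAMP antibody-K) after 30 min at room temperature.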
gsp antag: gsp mutant antagonism. gsp-mutant cells, cAMP HTRF, 30 min. hit rate 0.4% among 340,000. Potency, µM (titrated, usually from 76.9 µM), for the others: top-dose activity change, negative = inhibition, usual class: inhibitors; calls by dose curve; cell line not stated here;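 also: intracellular cAMP measured with PDE inhibitor Ro 20-1724 present during compound exposure; potency is read from the fitted curve at half-maximal effect; % is scaled to controls: 0 for no effect and ±100 for the full control effect; nearly all actives have a fitted effect of over 65% in size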
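Cells in G418 medium, seeded 16-24 h, 37C; buffer exchange to DPBS + 1 mM CaCl2, 0.5 mM MgCl2, 0.05% BSA; cpds in DMSO + […] (300 uM stock), 30 min 37C; HTRF cAMP detection.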
RXFP1 agonist: RXFP1 (human) receptor agonism. Q9HBX9. HEK293T-RXFP1 cAMP TR-FRET, 30 min; response scale: percent of porcine relaxin response, buffer zero. hit rate 0.3% among 370,000. AID 2676. Potency, µM (titrated, usually from 57.5 µM), inactives show at the top dose activation, most hits filed as activators; also: potency is read from the fitted curve at half-maximal effect; % is scaled to controls: 0 for no effect and ±100 for the full control effect; nearly all actives have a fitted effect of over 60% in size
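cAMP rise read by TR-FRET after 30 min, 37C compound exposure (up to 58 uM) in RXFP1-transfected HEK293 cells with Ro 20174 present. EC50 from Hill-equation fits, with 29 nM porcine relaxin as 100% and buffer as basal.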
MmCpn inh: blocks the Methanococcus maripaludis chaperonin Mm-Cpn | hit rate 0.031% among 330,000 | Potency, µM (series often up to 76.9 µM), for inactives: at the top dose activity, negative = inhibition, usual class: inhibitors | AID 504842 | purified Mm-Cpn ATPase, ADP Transcreener TR-FRET; also: potency is read from the fitted curve at half-maximal effect; % is scaled to controls: 0 for no effect and ±100 for the full control effect; nearly all actives have a fitted effect of over 80% in size
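Quantitative HTS used 25 nM Mm-CPN and 10 uM ATP in magnesium/KCl Tris buffer, pH 7.4, with 1 mM DTT. Hydrolysis ran 30 min at 37°C; ADP was read by HTRF.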
CCT chaperon mod: modulators of cytosolic chaperonin (CCT/TRiC) activity. purified chaperonin ATPase assay, HTRF ADP detection, 30 min. activity change, % (no concentration beside the values), hits read low. hit rate 0.3% among 360,000. AID 651819; in the data active = activity change below about -30%; also: % is scaled to controls: 0 for no effect and ±100 for the full control effect
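Enzyme 40 or 20 nM (batch-dependent) in Tris pH 7.4/KCl/MgCl2/DTT; cpd 76 uM single point; ATP 10 uM; 30 min 37 °C; Transcreener ADP HTRF detection, 30 min RT; ratio 665/615.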
* = called active by the depositor; ? = inconclusive; . = no result shown; [ ] = remark or other dose. Unless noted, calls follow the shape of the dose curve; as a rule, active = well fitted curve in the direction sought with a large enough effect; inconclusive = small, poorly fitted or top-dose-only effect, or another doubt; inactive = no such curve, though single readings can be large; an effect the other way counts as inactive or inconclusive.

SMILES	RXFP1 antagonist	gsp ag	gsp antag	RXFP1 agonist	MmCpn inh	CCT chaperon mod
C=C1C(=C/C=C2\CCC[C@]3(C)[C@@H]([C@H](C)/C=C/[C@@H](O)C4CC4)CC[C@@H]23)C[C@@H](O)C[C@@H]1O	-72.3*	.	.	.	.	.
OC1(c2cccc(C(F)(F)F)c2)CCN(c2ncnc3c2[nH]c2ccc(F)cc23)CC1	-89.1*	-27.1%	25.1µM*	3.8%	.	1.9
COc1ccc(-n2c(=S)[nH]c3cc(C(=O)Nc4ccc(F)cc4)ccc3c2=O)c(OC)c1	?	5.4%	39.8µM*	3.4%	-0.9%	1.9
COc1ccc(OC)c(NC(=O)CN2CCC(C(=O)c3ccc(C)cc3)CC2)c1	-21.0	14.8%	28.2µM*	0.2%	2.5%	0.7
Cc1ccc(NC(=O)COC(=O)c2ccc(NC(=O)CC#N)cc2)cc1S(=O)(=O)N1CCOCC1	0.3	-17.5%	-2.2%	.	31.6µM*	-1.0
O=C(NC1CCCC1)C(c1ccncc1)N(C(=O)c1ccco1)c1ccc(F)c(Cl)c1 (stereo not given)	0.2	16.6%[15.4 µM]	3.7%	0.5%	2.2%	-36.5*
Cc1cccc(-c2nc(SCc3cc(=O)c4c(C)cc(C)cc4[nH]3)n[nH]2)c1	-69.9*	.	.	-2.5%	.	.
Oc1ccc(-c2csc(Nc3ncccn3)n2)c(O)c1	-3.8	-8.6%[15.4 µM]	4.0%	0.4%	0.5%	-1.7
O=C(c1ccc2c(c1)N(Cc1cccc(Cl)c1)C(=O)c1ccccc1S2(=O)=O)N1CCN(Cc2ccccc2)CC1	15.0	.	.	-2.5%	.	.
COc1cc2c(cc1NC(=O)c1ccccc1C)n(C)c(=O)n2C	.	.	.	0.1%	.	.
Cc1noc2ncnc(N3CCN(c4ccccc4F)CC3)c12	.	.	.	4.2%	.	.
Cc1ccc(-n2nc3c(=O)n(CCCC(=O)NCc4ccc(F)cc4)nc(C)c3c2C)cc1	2.6	?	-12.3%	5.2%	-1.5%	0.2
O=C(C[C@H]1C[C@H](C(=O)N2CCCCC2)[C@@]2(CCc3ccccc3)c3[nH]c4cc(-c5ccco5)ccc4c3CCN2C1=O)NCCC1=CCCCC1	.	.	-6.2%	.	-2.1%	-89.1*
CCCNC(=O)c1nnsc1S(=O)c1ccc(Cl)cc1 (stereo not given)	-71.2*	13.9%[15.4 µM]	?	1.0%	-1.7%	-5.2
CC(C)CCn1c(SCc2ccc(F)cc2Cl)nc2ccsc2c1=O	-5.4	.	.	2.0%	.	.
CCN1C(=O)N[C@@H](c2cccc(F)c2)C(C(=O)OC)=C1C	.	9.5%	-3.4%	.	.	-39.6*
CCS(=O)(=O)c1ncc(Cl)c(C(=O)N(Cc2ccccc2)c2ccc(OC)cc2)n1	?	.	.	-0.5%	.	.
COc1cccc(Oc2cncnc2-c2ccc(OC)cc2O)c1	-3.5	14.2%	28.2µM*	0.9%	0.3%	-1.4
CCOC(=O)c1c(C)[nH]c(CCC(=O)Nc2cc(Cl)ccc2OC)c1C	-17.4	.	.	0.1%	.	.
Cc1nn(CCCC(=O)NCc2ccc(F)cc2)c(=O)c2nccn12	0.0	?	22.5%	28.2µM*	1.0%	3.3
O=C(Cn1[nH]c(=O)c2ccccc2c1=O)OCC(=O)c1ccc(Br)cc1	-76.0*	-10.1%[15.4 µM]	-15.3%	0.9%	0.0%	-1.2
CCOc1ccccc1C(=O)Nc1ccc2nc3c(c(Nc4ccc(OC)c(OC)c4)c2c1)CCCC3	?	.	.	-1.8%	.	.
Cc1ccc(CN(Cc2ccco2)C(=O)COc2ccc(C)c(C)c2)cc1	.	.	.	0.2%	.	.
CC(C)C(=O)N(c1cc2sc(=O)oc2c2ccccc12)S(=O)(=O)c1cccs1	-67.6*	-36.1%	-18.1%	-2.4%	-6.2%	-0.5
CCOc1cccc(-c2c(C(=O)N/N=C/c3ccsc3)nnn2-c2nonc2N)c1	-61.4*	14.0%	-30.2%	0.3%	1.6%	-5.2
SMILES	RXFP1 antagonist	gsp ag	gsp antag	RXFP1 agonist	MmCpn inh	CCT chaperon mod
O=C(O)c1ccc(NC(=S)NC(=O)C(c2ccccc2)c2ccccc2)cc1	-27.6	?	?	2.2%	0.7%	1.2
COc1ccc(-c2c(-c3ccc(O)cc3O)n[nH]c2C(F)(F)F)cc1	-21.0	-1.2%	-4.0%	0.6%	39.8µM*	-6.2
CC1CCCN(C(=O)COC(=O)CNC(=O)c2sc3ccccc3c2Cl)C1 (stereo not given)	3.1	31.6µM*	8.1%	?	-19.0%	-2.4
COc1ccc(NC(=O)CN2CCN(Cc3ccccc3Cl)S2(=O)=O)cc1Cl	.	.	.	0.8%	.	.
Cc1cccc(NC(=O)CN(C)S(=O)(=O)c2ccc3c(c2)c(=O)n(C)c(=O)n3C)c1C	.	.	.	9.7%	.	.
O=C(OCc1c(F)cccc1Cl)c1cnc2ccccc2n1	-5.5	-5.7%[15.4 µM]	3.7%	9.2%	-5.1%	0.1
COc1ccc(OC)c(S(=O)(=O)N2CCC(C(=O)Nc3cccc(C)c3C)CC2)c1	19.7	?	-0.7%	4.0%	-1.4%	-1.5
CCC(=O)N1CCc2cc(S(=O)(=O)CCC(=O)NCc3ccc(C)cc3)ccc21	22.8	14.5%	6.9%	-2.1%	-0.5%	-3.0
COc1ccc(Cl)cc1NC(=O)c1ccc2c(c1)CCN2S(C)(=O)=O	.	.	.	2.4%	.	.
O=C(CCc1nnc2n(Cc3ccc(Cl)cc3)c(=O)c3ccccc3n12)N1CCN(c2ccccn2)CC1	10.6	?	-12.0%	-0.6%	?	-1.3
CCCC1=Nc2cc(C(=O)NCCN3CCOCC3)ccc2Sc2ccccc21	-99.7*	19.3%	-10.7%	-4.1%	2.6%	-0.1
CC(C)(C)c1nnc(NS(=O)(=O)c2ccccc2)s1	-4.4	.	.	.	.	.
O=C(CCN1C(=O)/C(=C/c2ccccc2)SC1=S)NNC(=O)c1ccncc1	-0.5	-30.8%	39.8µM*	-1.5%	-0.2%	1.2
O=C(O)c1cc(NC(=O)c2ccc(Cl)c([N+](=O)[O-])c2)cc(C(=O)O)c1	-3.4	-2.0%[15.4 µM]	5.3%	-0.6%	-1.5%	1.1
Cc1ccc2c(c1)CCCN2C(=O)c1cccs1	-4.1	21.0%	-4.5%	0.4%	0.5%	-4.9
CCOC(=O)CSc1nc(=O)n2ccc(C)cc2n1	-71.9*	?	-5.2%	15.8%	-0.8%	-1.8
O=C(COC(=O)c1cccc([N+](=O)[O-])c1)Nc1ccc(Cl)cn1	-3.7	-16.5%[15.4 µM]	-0.6%	0.6%	2.1%	-42.0*
COc1cc(NS(=O)(=O)c2ccc(NC(=O)c3cccs3)cc2)nc(OC)n1	0.0	19.3%[15.4 µM]	22.4µM*	-0.4%	-2.5%	-2.8
CN1CCN(CCOC2Cc3ccccc3Sc3ccc(Cl)cc32)CC1 (stereo not given)	-70.1*	2.8%	-0.9%	-0.5%	2.6%	1.3
